The entries come from a sample that favours hits as a whole.
Dicer inh: blocks human Dicer maturation of pre-miR-21. cat-ELCCA pre-miR-21 Dicer processing, chemiluminescence; stronger effect = higher value. hit rate 6% among 47,000. z-score at 25 µM. Q9UPY3; in the data active = z-score above about 3, passing the limit was not always enough;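 also: higher signal means more uncleaved substrate so more Dicer inhibition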
Numbers stand for hits; 0 = inactive.

SMILES | Dicer inh
CO/N=C1\CCCc2c(C(=O)N/N=C/c3ccc(Cl)cc3)sc(SC)c21 | 0
COC(=O)C1=C(C)N=c2s/c(=C/c3ccc(Cl)cc3)c(=O)n2C1c1ccc(OC)cc1 (stereo unspecified) | 4.6
Cc1cccc(Cn2nc(C(C)(C)C)cc2-c2nnc(SCC(=O)O)n2C2CCCCC2)c1 | 0
Cc1ccnc(NC(NC(=O)c2ccccc2C)(C(F)(F)F)C(F)(F)F)c1 | 0
c1csc(CNc2nc3ccccc3n2CCN2CCOCC2)c1 | 0
COc1ccc(N=C2SCC(=O)N2CCc2ccc(OC)c(OC)c2)cc1 | 0
CCCc1cc(=O)[nH]c(SCC(=O)N2CCN(C(=O)c3ccc(C)cc3)C2)n1 | 0
CC1=C(C(=O)OCC2CCCO2)C(c2cccc(Oc3ccccc3)c2)C2=C(CCCC2=O)N1 (stereo unspecified) | 0
CCOC(=O)N1CCc2c(sc3[nH]c(=O)n(-c4ccc(C)cc4)c(=O)c23)C1 | 0
COc1ccc(NC(=O)c2cccc3c2-c2ccc(I)cc2C3)cc1 | 0
O=C1CC(NCCc2c[nH]c3ccccc23)C(=O)N1c1ccccc1 (stereo unspecified) | 0
CC(=O)Nc1ccc(NC(=O)CCC(=O)O)cc1 | 0
CCOC(=O)c1c(NC(=O)CC)sc(C)c1C | 0
COc1cccc(/C=N/NC(=O)CN2C(=O)CSc3ccccc32)c1 | 3.2
NC(=S)N/N=C/c1ccc(Cl)cc1 | 0
O=C1CSC(c2ccc(Cl)cc2)N1CCN1CCCCC1 (stereo unspecified) | 0
Cn1c(=O)c2c(ncn2CC(O)CN2CCN(CCO)CC2)n(C)c1=O (stereo unspecified) | 0
COc1ccc(OC2C(=O)N(Cc3ccc4c(c3)OCO4)C2c2ccc3c(c2)OCO3)cc1 (stereo unspecified) | 0
COc1nccnc1NS(=O)(=O)c1ccc(NC(=O)c2ccc(Br)cc2)cc1 | 0
Cc1ccc(NC(=O)c2cccnc2Sc2cccc(C(F)(F)F)c2)cc1 | 0
CCc1nc(SCC(=O)O)n[nH]1 | 0
Cn1c(-c2ccc(Cl)cc2)cnc1NCc1ccc(F)cc1F | 3.3
CSc1ccc(CN2CCN(S(=O)(=O)c3ccc(C)cc3)CC2)cc1 | 0
Cc1ccc(CSC2=NCCCN2)cc1 | 0
CCCc1ccc(NCN2C(=O)c3ccccc3C2=O)cc1 | 0
SMILES | Dicer inh
COc1ccc(-c2cc3nccc(-c4ccccc4O)n3n2)cc1 | 0
COCc1cc(=O)[nH]c(SC2CC(=O)N(c3ccc(N4CCOCC4)cc3)C2=O)n1 (stereo unspecified) | 0
Cc1cc(NC(=O)c2ccc(Cl)cc2Cl)n(C(C)(C)C)n1 | 0
CCCc1cc(C(=O)Nc2ccc(N(CC)CC)cc2)nn1-c1ccccc1 | 4.43
O=c1c2cnn(-c3ccccc3)c2nnn1/N=C/c1ccc(OCc2ccccc2)cc1 | 0
CCC(C(=O)NNC(=O)c1ccccc1N)c1ccccc1 (stereo unspecified) | 0
Nc1ncccc1OCc1ccccc1 | 0
CCOC(=O)c1c[nH]c2c(C)cc(Cl)cc2c1=O | 0
CNC(=S)NNC(=O)CN1C(=O)CSc2ccc(C(F)(F)F)cc21 | 0
CCOC(=O)c1sc(N2C(=O)c3oc4ccccc4c(=O)c3C2c2ccc(Cl)cc2)nc1C (stereo unspecified) | 0
CCOc1ccc(-c2cnc(NCc3cc(Cl)ccc3O)n2C)cc1 | 0
Cc1ccc(C)n1-c1sccc1C(=O)O | 0
CCOC(=O)c1c(-c2ccccc2)c2oc3ccc(Cl)cc3c2[nH]c1=O | 0
CO/C(N)=N/C(=S)Nc1ccccc1 | 0
O=C(CSC1=NCCS1)Nc1nc2ccccc2s1 | 0
O=C(CS(=O)(=O)c1ccc(Br)cc1)c1ccccc1 | 3.8
c1ccc2c(-c3csc(-c4ccc(-c5ccno5)s4)n3)csc2c1 | 0
CO/C(N)=N/C(=S)Nc1ccc(F)cc1F | 0
Cn1nc(-c2ccc(Cl)cc2)cc1NC(=O)c1ccccc1C(=O)O | 0
O=c1c(-c2ccccc2Cl)c(C(F)(F)F)oc2c(CN3CCOCC3)c(O)ccc12 | 0
Cc1c(C)c(C)c2[nH]c(-c3ccc4c(c3)OCO4)nc2c1C | 0
CCc1ccccc1N1CC(O)=C(c2nc3ccccc3c(=O)[nH]2)C1=N | 4.9
O=C(NC(=O)c1c(Cl)cccc1Cl)Nc1c(F)cc(F)cc1Br | 0
COc1ccc(/C(O)=C2/C(=O)C(=O)N(CC3CCCO3)C23C(=O)N(C)c2ccccc23)cc1C (stereo unspecified) | 0
Cc1noc(-c2ccco2)c1NC(=O)NN(C)C | 0
SMILES | Dicer inh
CCCCCCCc1c(COC)[nH]c(=S)[nH]c1=O | 0
O=C(N=S1CCC2(C1)OCCO2)c1cc(C(F)(F)F)cc(C(F)(F)F)c1 (stereo unspecified) | 0
COc1ccc(N=CC2=C(Cl)c3cc(F)ccc3OC2)cc1 | 0
N#C/C(=N\OC(=O)c1ccc(Cl)cc1)S(=O)(=O)c1ccc(Cl)cc1 | 0
N#CC1CCC(CNC(=O)c2sc3ccccc3c2Cl)CC1 (stereo unspecified) | 0
O=C(c1cc2ccccc2s1)N1CCOCC1 | 3.2
O=C(CCCOc1ccccc1)NC1CCSC1=O (stereo unspecified) | 0
Cn1nccc1NS(=O)(=O)c1ccc(C(C)(C)C)cc1 | 0
CCn1c(/C=C/c2ccc3c(c2)OCO3)nc2ccccc2c1=O | 5.1
COc1ccc(S(=O)(=O)NCc2ccc3c(c2)OCO3)cc1OC | 3.6
CCOc1cccc2c1N(C(C)=O)C(C)(C)C(=S)C2=C1SC(C(=O)OC)=C(C(=O)OC)S1 | 0
CCOc1ccc2c(=O)c(Oc3ccccc3Cl)coc2c1 | 0
CCc1n(CC(O)COc2c(C)cccc2C)c2ccccc2[n+]1C (stereo unspecified) | 0
CN(C)c1scc(-c2ccccc2)c1C#N | 15
CC(C)c1ccc2nc(-c3ccc(N)cc3)[nH]c2c1 | 19
O=C(Cn1cnc([N+](=O)[O-])n1)Nc1ccc(Cl)cc1 | 4.35
O=C(O)CCC1CCCCCCCCCC(CCC(=O)O)C1=O (stereo unspecified) | 0
COC(=O)c1c(-c2c(Cl)cccc2Cl)noc1NC(=O)NCc1cccs1 | 0
CN(C)CCNC(=O)c1ccccn1 | 0
O=C(NNC1=Nc2ccccc2SC1)c1ccccc1 | 0
CCOC(=O)C(NCCOC)(NC(=O)c1ccccc1Cl)C(F)(F)F (stereo unspecified) | 4.61
Cn1c(SCC(=O)NN2CC(=O)N(c3cccc(Cl)c3)CC2=O)nnc1-c1ccncc1 | 0
CCCCn1c(C)cc(=S)cc1C | 4.5
O=C(O)C1C2C=CC(O2)C1C(=O)NCc1cccc(Cl)c1 (stereo unspecified) | 4.4
O=C1OC(c2ccccc2Cl)Sc2ccccc21 (stereo unspecified) | 0
SMILES | Dicer inh
C=CCOc1ccc(C2c3c(oc4ccc(C)cc4c3=O)C(=O)N2CCCN(C)C)cc1OCC (stereo unspecified) | 0
CC(C)(C)Nc1nc(C(N)=O)nc(N2CCOCC2)n1 | 5.1
O=S(=O)(Cc1ccccc1)c1ccc(Cl)cc1 | 0
COc1ccc(NC(=O)CCC(=O)O)cc1OC | 3.73
CCCCCOc1ccc(C2C(C(=O)OCC)=C(C)N=C3SC(C)C(=O)N32)cc1 (stereo unspecified) | 0
O=C1c2ccccc2C(=O)N1CNc1ccc(Oc2ccc(Cl)cc2)cc1 | 0
CC(C)C(=O)N(c1ccc2oc(=O)sc2c1)S(=O)(=O)c1ccccc1 | 0
CCOc1ccc2[nH]c(C)c(CN3CCCC3)c(=O)c2c1 | 0
Oc1ccccc1/C=C/c1nc(-c2ccccc2O)n(-c2ccccc2)n1 | 11
COc1ccc(C2c3c(oc4cc(C)c(C)cc4c3=O)C(=O)N2c2ccc(C)cn2)cc1OC (stereo unspecified) | 0
COC(OC)(C(C#N)c1ccccc1)C(F)(F)F (stereo unspecified) | 0
COC(=O)Cc1nc(Nc2ccccc2)sc1C | 0
C/C(=N\OC(=O)c1ccc(C(F)(F)F)cc1)c1ccc[nH]1 | 0
Cc1cc(C)c(S(=O)(=O)N2CCN(Cc3ccc4c(c3)OCO4)CC2)cc1C | 0
C=CCN1C(=O)C(=O)c2ccccc21 | 0
COc1cc(C2N3CC4(C)CN2CC(C)(C3)C4)ccc1O (stereo unspecified) | 0
O=[N+]([O-])c1cnc(Sc2n[nH]c(-c3ccccc3)n2)s1 | 0
Nc1nc(-c2ccc(Cl)cc2)cs1 | 0
O=C(NCc1ccc(F)cc1)c1nc2c(nnn2CC2CCCO2)c(=O)[nH]1 (stereo unspecified) | 3.1
Clc1ccc(CN2CCN(C3CCCCC3)CC2)cc1 | 0
Clc1ccc(CSc2ncc(-c3ccc(Cl)cc3)[nH]2)cc1 | 0
